# An excerpt weighted towards active compounds, which were near 17% of everything screened.
# ClpP mod – qHTS Assay for Activators of ClpP; AID 651965, 2013; ATP-dependent Clp protease proteolytic subunit (Bacillus subtilis (strain 168)), P80244; Potency, µM (series often up to 57.5 µM), for the others: top-dose activity change, negative = active; actives 1.9% (n = 340,000); purified B. subtilis ClpP, FRET peptide cleavage, 20 min; active = well fitted falling curve with a large enough effect; inconclusive = small, poorly fitted or top-dose-only effect; inactive = no such curve, though single readings can be large or run the other way; note: the source files actives as falling curves though it sought activators and does not explain the sign; nearly all actives have a fitted effect of over 65% in size
#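 Buffer: 100 mM Tris/HCl pH8, 100 mM KCl, 0.05% low protease BSA, 2.5% glycerol, 0.01% Tween-20. ClpP 10 microg/mL final; 20 min RT; delta FRET normalized to ADEP and DMSO controls.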
# TDP1 inh – TDP1 (human) enzyme inhibition; Q9NUW8; recombinant TDP1, AlphaScreen DNA substrate cleavage; Potency, µM (highest dose often 130 µM), without a hit: top-dose activity change, negative = inhibition, hits mostly inhibitors; actives 0.28% (n = 350,000); AID 485290; note: % is set by controls: 0 for no effect and ±100 for the full control effect; nearly all actives have a fitted effect of over 40% in size
# Target sequence (Q9NUW8 whole entry, looked up): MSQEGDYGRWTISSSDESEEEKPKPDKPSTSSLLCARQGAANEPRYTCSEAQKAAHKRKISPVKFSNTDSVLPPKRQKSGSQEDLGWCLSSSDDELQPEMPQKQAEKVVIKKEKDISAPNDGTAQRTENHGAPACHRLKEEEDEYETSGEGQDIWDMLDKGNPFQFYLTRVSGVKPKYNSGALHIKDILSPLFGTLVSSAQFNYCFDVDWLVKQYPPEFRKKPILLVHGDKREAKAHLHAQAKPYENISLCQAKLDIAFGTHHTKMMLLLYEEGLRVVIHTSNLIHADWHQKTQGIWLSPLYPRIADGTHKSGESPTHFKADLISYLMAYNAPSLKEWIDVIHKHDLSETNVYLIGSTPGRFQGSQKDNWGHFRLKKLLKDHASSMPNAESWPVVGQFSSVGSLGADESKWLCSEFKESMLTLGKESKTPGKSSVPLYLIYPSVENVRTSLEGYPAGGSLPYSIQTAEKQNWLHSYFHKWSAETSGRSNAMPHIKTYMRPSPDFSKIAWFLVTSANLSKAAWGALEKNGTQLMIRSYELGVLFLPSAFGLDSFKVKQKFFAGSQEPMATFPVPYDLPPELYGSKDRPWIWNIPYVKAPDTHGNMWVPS
#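 Recombinant E. coli-expressed Tdp1 (1 nM) preincubated with compound 15 min at RT, then 5'-biotin/3'-phosphotyrosine-FITC DNA substrate (15 nM) added for 5 min. AlphaScreen beads (10 ug/ml) added, 10 min RT; tyrosine-FITC cleavage read as signal loss.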
# DT40 TDP1 no CPT – qHTS for Inhibitors of human tyrosyl-DNA phosphodiesterase 1 (TDP1): qHTS in cells in absence of CPT; DT40 Tdp1-/- hTDP1 cells, no CPT, ATP luminescence, 48 h; Potency, µM (series often up to 46.2 µM), for inactives: at the highest dose activity change, negative = growth inhibition, hits mostly inhibitors; actives 15% (n = 420,000); AID 686978, 2013; note: % is set by controls: 0 for no effect and ±100 for the full control effect; nearly all actives have a fitted effect of over 55% in size
#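 Stably hTDP1-transfected Tdp1-null chicken DT40 cells were treated with library compounds minus camptothecin and grown for at least 48 hr at 37 °C, after which cellular ATP was quantified by luminescence.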
# DT40 TDP1 CPT – growth inhibition of DT40 Tdp1-/-;hTDP1 cells with camptothecin (screen for TDP1 inhibitors). chicken DT40 Tdp1-/-;hTDP1 cells + 20 nM CPT, ATP luminescence, 48 h. Potency, µM (titrated, usually from 46.2 µM), for inactives: top-dose activity change, negative = growth inhibition, most hits filed as inhibitors. actives 12% (n = 420,000); note: % is set by controls: 0 for no effect and ±100 for the full control effect; nearly all actives have a fitted effect of over 55% in size
#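 Chicken DT40 Tdp1-/- cells stably complemented with human TDP1 were seeded at 400 cells/well in medium containing 20 nM camptothecin, exposed to pin-transferred compounds, and grown at 37 °C for at least 48 hr. Viability was read as ATP luminescence.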
# * = called active by the depositor; ? = inconclusive; . = no result given; [ ] = dose if it differs, or a comment. Unless noted, calls come from the whole dose curve; as a rule, active = well fitted curve in the direction sought with a large enough effect; inconclusive = small, poorly fitted or top-dose-only effect, or another doubt; inactive = no such curve, though single readings can be large; an effect the other way counts as inactive or inconclusive. Potency is the fitted concentration of half-maximal effect.
SMILES,ClpP mod,TDP1 inh,DT40 TDP1 no CPT,DT40 TDP1 CPT
CCCCNC(=O)C1(C)CCCCN1C(=O)c1ccc(OC)c(C(F)(F)F)c1 (stereo unspecified),0%,.,?,?
C[C@@H]1CN([C@H](C)CO)C(=O)c2cc(NC(=O)Nc3ccc(C(F)(F)F)cc3)ccc2O[C@H]1CN(C)S(=O)(=O)c1ccc(Cl)cc1,-3%,2%,5.8µM*,5.2µM*
C=Cc1ncc(OC)c2c1[nH]c1ccccc12,4%,.,3.7µM*,3.7µM*
O=C(C[C@@H]1C/C=C\C[C@@H](Cc2ccc(F)cc2)C(=O)OCCNC1=O)N[C@H](CO)Cc1ccccc1,2%,0%,18µM*,21µM*
O=C(Cc1ccc(-n2cccc2)cc1)NCc1ccccc1Cl,2%,3%,5.8µM*,5.8µM*
COc1ccc(NC(=O)c2c(C)oc3ccc(O)c(CN4CCC(C)CC4)c23)cc1Cl,-1%,7%,?,9.2µM*
O=C1OC(c2ccc3ccccc3c2O)(c2ccc3ccccc3c2O)c2ccccc21,.,.,5.2µM*,5.8µM*
OCCCNc1ncnc2c1[nH]c1ccccc12,.,.,-16%,-10%
CN(C)C(=O)c1ccc(NC(=O)c2cccc(S(=O)(=O)N3CCCCCC3)c2)cc1,4%,0%,?,-29%
COc1ccc(C(O)c2nc(-c3cnc4ccccc4c3)cs2)cc1 (stereo unspecified),-5%,.,15µM*,?
OC(COc1ccc(Cl)cc1)CN1CCC(Cc2ccccc2)CC1 (stereo unspecified),-1%,3%,?,?
O=C(CCS(=O)(=O)c1ccc(F)cc1)N1CCOCC1,.,.,23%,4%
CCn1c(CC2C(=O)N(C)c3ccc(Br)cc32)nc2ccccc2c1=O (stereo unspecified),4%,0%,1.5µM*,5.2µM*
c1ccc(CNc2ncnc3ccc(-c4cccnc4)cc23)cc1,.,.,16µM*,15µM*
CC(C)CC(NS(=O)(=O)OCC(Cl)(Cl)Cl)c1ccccc1 (stereo unspecified),1%,.,16µM*,?
COCC(=O)N1CCC2(CC1)CN(c1ccccn1)C2,.,.,?,-26%
CC(=O)c1ccc(NS(=O)(=O)c2ccc([N+](=O)[O-])cc2)cc1,.,.,-18%,-1%
COc1ccc(/C=C/C(=O)c2ccc3c4c(cccc24)CC3)cc1OC,-1%,-1%,16µM*,21µM*
CCN(C(=O)COC(=O)c1ccccc1NCCO)c1cccc2ccccc12,.,.,18µM*,-29%
CCCc1nc2ccc(C)cn2c1Cc1cccc(F)c1,5%,.,?,?
O=C(Nc1ccccc1Br)c1cccc2ccccc12,-13%,.,-20%,15%
O=C(CCCCCn1c(=O)c2sccc2n(CC(=O)Nc2cc(C(F)(F)F)ccc2Cl)c1=O)NCc1ccccc1Cl,?,1%,-28%,-27%
N#CN1CCC(NC(=O)c2cccc(C(F)(F)F)c2)CC1,.,0%,.,.
CCN1CCN(CC(=O)Nc2cc(C)c(C)cc2[N+](=O)[O-])CC1,-1%,2%,0%,3%
CN(C)c1ccc(CN(Cc2ccco2)C(=O)COc2ccc(F)cc2)cc1,-4%,14%,10µM*,?
SMILES,ClpP mod,TDP1 inh,DT40 TDP1 no CPT,DT40 TDP1 CPT
O=C1c2ccccc2C(=O)N1c1cccc2ncccc12,.,2%,.,.
Nc1ccc(S(=O)(=O)N2CCCN(S(=O)(=O)c3ccc4c(c3)OCCO4)CC2)cc1,.,1%,.,.
CN(C(=O)c1cccc(NC(=O)Cc2ccc(NC(=O)C3CCN(C(=O)c4ccccc4)CC3)cc2)c1)C1CCCC1,-1%,.,?,?
O=[N+]([O-])c1cccc(N=Nc2ccc(O)cc2O)c1,.,.,5.2µM*,3.3µM*
CCCn1c2ccc(C)cc2c2nnc(SCCN3CCCCC3)nc21,-3%,-1%,21µM*,18µM*
Cc1ccc(O)c(-c2cc(C(F)(F)C(F)F)[nH]n2)c1,-16%,4%,16µM*,?
CC(C)(C)NC(=O)CN(C(=O)c1snc(C(=O)NC2CCCCC2)c1N)c1ccccc1F,.,.,21µM*,?
CCOC(=O)c1sc(NC(=O)CN2C(=O)NC3(CC(C)CC(C)(C)C3)C2=O)cc1C (stereo unspecified),-6%,-5%,18µM*,?
Cc1cc(C)n(C2CC(=O)N(c3cccc(Cl)c3)C2=O)n1 (stereo unspecified),-3%,6%,?,15µM*
CCOc1ccc(NS(=O)(=O)c2ccc(C(=O)N(C)CC(=O)Nc3cccc(OC)c3)cc2)cc1,0%,.,16µM*,18µM*
COc1ccccc1N1CCN(C(=O)CN2C(=O)c3cccc4cccc(c34)C2=O)CC1,.,1%,?,26µM*
O=C(COc1ccccc1C(=O)NCc1ccccc1)Nc1ccc(Br)cc1,4%,.,?,?
CCCCN(C(C)=O)c1c(CC)nc2ccc(C(=O)Nc3cccc(OCC(=O)N(C)C)c3)cn12,-3%,.,?,?
O=C(CSC1=NC(=O)C(c2ccccc2)C(=O)N1)Nc1ccccc1[N+](=O)[O-] (stereo unspecified),.,.,-7%,2%
O=C(Nc1ccc(Cl)cc1F)c1cnc2sc(N3CCOCC3)nn2c1=O,0%,3%,2%,-2%
Cc1nc2ccc(NC(=O)c3cc(Cl)ccn3)cc2s1,.,0%,-23%,-6%
COC(=O)c1ccc(S(=O)(=O)N(C2CCCCC2)C2CCCCC2)n1C,0%,1%,23µM*,?
NC(=O)c1cc2c3ccccc3ccn2c1-c1ccccc1,3%,10%,0.21µM*,0.18µM*
CN(Cc1nc(Cc2cccc(F)c2)no1)CC1CCOCC1,.,5%,-17%,-1%
CN(Cc1ccccc1)C(=O)c1cccc(NC(=O)Cc2ccc(NC(=O)C3CCN(C(=O)C4CCCC4)CC3)cc2)c1,1%,.,?,?
COc1cc(/C(C)=N/N2CCN(c3ccccc3OC)CC2)ccc1O,3%,7%,9%,-10%
